Only some compounds are listed: those with a hit (about 19% of all), similar ones and a draw of the others.
Marburg entry inh: Marburg virus entry inhibition | AID 540276 | 300,000 compounds, 1.8% hits | Potency, µM (highest dose often 37.8 µM), for inactives: at the top dose activity change, negative = inhibition, actives largely listed as inhibitors | Marburg virus pseudotyped entry inhibition, cell reporter; calls by dose curve; tested in HEK293 cells; note: potency is the fitted concentration of half-maximal effect; % is set by controls: 0 for no effect and ±100 for the full control effect
Shiga inhibitor: Shiga toxin inhibition | Vero cells, Shiga toxin protein synthesis inhibition reporter | inhibition, % at 38.7 µM | 290,000 compounds, 9.2% hits | AID 2315; in the data active = inhibition mostly above about 28%, no sharp cut-off; inactive = mostly below about 43%; note: 0% is about no effect
CHX counter: counter-screen for Shiga toxin inhibitors: cycloheximide protein synthesis inhibition | cell reporter, cycloheximide protein synthesis inhibition counterscreen | max response, % | 300,000 compounds, 12% hits | AID 2314; in the data active = max response mostly above about 13%, no sharp cut-off; inactive = mostly below about 14%; note: read at 38.3 µM for the half of the compounds with a filed dose; 0% is about no effect
Pf growth 48h: inhibits P. falciparum growth in the first generation, 48 h; P. falciparum luciferase growth in erythrocytes, 48 h; Potency, µM (doses to about 28.7 µM), without a hit: at the top dose activity change, negative = inhibition, hits mostly inhibitors; 310,000 compounds, 5.9% hits; AID 504832; note: potency is the fitted concentration of half-maximal effect; % is set by controls: 0 for no effect and ±100 for the full control effect
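A one-generation exposure of luciferase-tagged malaria parasites in RPMI 1640/Albumax erythrocyte culture, 37 C and 5% CO2. Inhibition is inferred from decreased luminescence after adding detection reagent.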
Lassa entry inh: Lassa virus entry inhibition; Lassa virus pseudotype entry inhibition, cell reporter; Potency, µM (series often up to 37.9 µM), for the others: at the highest dose activity change, negative = inhibition, actives largely listed as inhibitors; 300,000 compounds, 1.2% hits; AID 540256; calls by dose curve; tested in HEK293 cells; note: potency is the fitted concentration of half-maximal effect; % is set by controls: 0 for no effect and ±100 for the full control effect; nearly all actives have a fitted effect of over 50% in size
Pf growth 96h: P. falciparum growth inhibition at 96 hours; P. falciparum luciferase reporter growth, 96 h; 320,000 compounds, 6.9% hits; Potency, µM (top dose mostly 28.7 µM), without a hit: at the highest dose activity change, negative = inhibition, hits mostly inhibitors; note: potency is the fitted concentration of half-maximal effect; % is set by controls: 0 for no effect and ±100 for the full control effect
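Delayed-death screen, second-generation endpoint: infected erythrocytes, 2% hematocrit, 0.05% parasitemia final; 96 hours at 37 C, 5% CO2; luciferase detection reagent; luminescence decrease equals reduced growth.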
Starred values were filed as active, the others as inactive; u = inconclusive; x = no result given; ! = not active in a repeat; [ ] = remark or other dose. Unless noted, calls come from the whole dose curve; as a rule, active = well fitted inhibition curve with a large enough effect; inconclusive = small, poorly fitted or top-dose-only effect, or another doubt; inactive = no such curve, though single readings can be large or run the other way.

SMILES	Marburg entry inh	Shiga inhibitor	CHX counter	Pf growth 48h	Lassa entry inh	Pf growth 96h
O=C(Nc1ccccc1)c1cccc(S(=O)(=O)NCc2ccco2)c1	-30%	52*	50*	-8%	-25%	55%
CC(=O)NC(=S)Nc1ccccc1F	x	19	4	2%	x	-18%
COc1cccc(CN(Cc2ccco2)S(=O)(=O)c2ccc(S(=O)(=O)NCc3ccccc3)cc2)c1OC	-23%	11	13	13µM*	u	12%
O=C(NC1CCN(Cc2ccccc2)CC1)c1ccccc1Cl	x	-8	-1	11%	x	u
Cc1ccc([N+](=O)[O-])cc1N/C=C1\CCCCC1=O	-18%[46.1 µM]	93*	58*	280%	-37%	-1%
COc1cccc(C(=O)Nc2ccc(C(=O)NCC(C)C)cc2)c1	x	12	-5	-9%	x	39%
COc1ccc(OC)c2[nH]c(=O)c(CCNS(=O)(=O)c3ccc(F)cc3)cc12	-1%[46.1 µM]	17	-1	-24%	-1%[46.1 µM]	40%
CCOC(=O)NC1(NC(C)C)Oc2ccccc2O1	13%	49	10	x	-19%	-8%
COc1ccc(-c2csc3ncnc(N4CCN(c5cccc(OC)c5)CC4)c23)cc1	u	10	-2	u	-6%	u
COc1ccc2c(c1)CC(N1CCN(C)CC1)c1cc(OC)ccc1S2 (stereo not given)	4µM*	x	x	x	u	x
CCN(CC)S(=O)(=O)c1cccc(C(=O)Nc2nnc(C)s2)c1	-3%[46.1 µM]	-8	19	30%	-12%	308%
CCOC(=O)c1c(NC(=O)c2ccoc2C)sc(C(=O)N(C)C)c1C	-3%[46.1 µM]	-13	-1	x	u	10µM*
O=C(COc1ccccc1C(=O)Nc1ccccc1)c1ccc(Br)cc1	-25%[46.1 µM]	-14	-1	u	-24%	0%
COc1cccc(NC(=S)NC(=O)Cc2ccc(Cl)cc2)c1	-2%[46.1 µM]	17	0	25%	u	22%
O=C(NNC(=S)NC(=O)c1cccs1)c1ccc(O)cc1	x	28*	23	2%	x	u
Cc1ccc2c(c1)C(N1CCN(C)CC1)=Nc1cccnc1N2	11µM*!	x	x	x	8%	x
COc1cccc(OC)c1OCCCN1CCC(Cc2ccccc2)CC1	11µM*	7	-2	u	u	u
CC#CCc1cc2ccccc2c(=O)o1	x	12	5.2*	35%	x	u
O=C(COC(=O)C(Cc1ccccc1)NC(=O)c1cccs1)NCc1ccccc1 (stereo not given)	x	x	x	-8%	x	27%
COc1cccc(CN2CCNC(=O)C2CC(=O)N(C)Cc2nc(C)cs2)c1OC (stereo not given)	u	-1	-2	-10%	-1%	15%
CN(CCO)c1ccc(C(C(=O)c2ccccc2)c2ccc(N(C)CCO)cc2)cc1	x	x	x	u	x	44%
CCOc1cc(-c2cc(-c3ccccc3)nc(N)c2C#N)ccc1O	u	-26	11	x	u	u
CNC(=O)COC(=O)c1ccc(NC(=O)CC#N)cc1	-4%	-11	-3	5%	u	x
O=C(N=Nc1c(O)n(Cc2ccccc2)c2ccccc12)c1cc2ccccc2cc1O	u	22	16*	u	17%	-4%
N#Cc1nc(-c2ccc(OCc3ccc(Cl)cc3)cc2)oc1N1CCOCC1	8%	-14	-7	23%	2%	10µM*
SMILES	Marburg entry inh	Shiga inhibitor	CHX counter	Pf growth 48h	Lassa entry inh	Pf growth 96h
COc1ccc(OC)c(N(CC(=O)Nc2cccnc2)S(=O)(=O)c2ccc(C)cc2)c1	u	-11	-3	x	u	u
CC1(C)Cc2c(cnn2-c2ccc(F)cc2)C(NC(=O)CCn2cncn2)C1 (stereo not given)	15%	16	25*	-2%	-5%	u
CC1(C)Cc2nc(NC3CCCCC3)c(C#N)cc2CO1	u	-11	14	9.3µM*	3%	15%
CC(C)NS(=O)(=O)c1ccc(CCC(=O)O)cc1	2%	-3	-4	20%	-2%	x
O=C(N1CCCC1)N1CCN(c2ncnc3c(-c4ccc(Cl)cc4)nsc23)CC1	-2%	97*	34*	50%	x	1.9µM*
COc1cccc(-c2cc(C(=O)NC3CCCCC3)no2)c1	u	81*	20	89%	-23%[46.1 µM]	65%
CCn1c(CCc2ccccc2)nc2ccccc21	u	27	32*	u	u	0.13µM*
O=C(NCc1ccco1)C(c1ccco1)N(CCc1ccccc1)C(=O)Cn1nnc2ccccc21 (stereo not given)	0%	18	7	u	-9%	2.3µM*
Nc1c(C(=O)O)sc2nc(-c3ccccc3)cc(-c3ccccc3)c12	x	-2	-4	u	x	u
C#Cc1ccc(C(=O)NCc2ccc(N3CCCC3=O)cc2)cc1	x	11	2	25%	x	10%
O=C(CSc1ccccn1)Nc1ccc2c(c1)OCO2	u	101*	34*	47%	8%	55%
Cc1ccc(S(=O)(=O)NNc2ccccc2)c(C)c1	1%	12	10	12%	-13%	-10%
COc1cccc(C(=O)Nc2cccnc2)c1	-25%	70	48*	87%	4%	x
CC1CCN(S(=O)(=O)c2ccc(C(=O)Nc3nnc(C4CC4)o3)cc2)CC1	u	-10	-2	u	u	u
O=C(COC(=O)C1CC1)NCc1ccccc1Cl	20%[46.1 µM]	29	16*	25%	9%	x
COc1ccc(/C=C(\NC(=O)c2ccccc2)C(=O)NCC2CCCO2)cc1 (stereo not given)	23%[46.1 µM]	-3	8	-7%	17%	-25%
COc1cccc(OC)c1C(=O)Nc1sc2c(c1C(N)=O)CCN(Cc1ccccc1)C2	x	0	1	u	x	u
CC(=O)Nc1ccc(S(=O)(=O)N2CCN(S(=O)(=O)c3ccccc3)CC2)cc1	x	-3	-2	u	x	u
COCCn1c(SCC(=O)c2cc(C)n(C)c2C)nc2ccccc2c1=O	-25%[46.1 µM]	39	11*	51%	u	-21%
Cn1c(CCNC(=O)c2ccco2)nc2cc([N+](=O)[O-])ccc21	x	-33	-1	8%	x	2.6µM*
O=C(c1ccccc1)N1CCN(c2ncnc3c(-c4ccccc4)nsc23)CC1	x	-17	-1	-29%	x	19%
COc1ccc(N)cc1NC(=O)CN1CCCC1	-8%	x	-5	6%	12%	0.12µM*
Cc1ccc(C(=O)NC(C)c2ccc(-n3ccnc3)cc2)c(C)c1 (stereo not given)	x	-6	-2	-3%	x	u

Assay outcomes (PubChem BioAssay)
